The source of these data is PubChem BioAssay AID1794835 (Parasite Biology Lab, Institute for Biomedicine and …, 2023).

As a reminder, the inhibition is the percentage by which the read-out fell short of the control.

The structures appear in SMILES notation. Among all 2,500 compounds or so, about 45 (2%) were called active. Rule as the data show it: active = inhibition mostly above about 45% (no sharp cut-off); inactive = mostly below about 37%. Many of the other results were omitted from the sample, so actives are more common in it than they were.

A short description of the assay: anti-Giardia activity of synthetic compounds – Compounds Australia Scaffold Library subset, 24/48 h, primary screen (AID 1794835).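 As to inhibition: 0% = parasite counts in DMSO vehicle wells.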 As to conditions: Giardia lamblia BRIS/91/HEPU/1279 trophozoite counts, imaging, at 10 µM.
The mark [1] stands for this setting: measured here: growth inhibition at 24 h, stronger effect = higher value.

`Cc1ccc(NC(=O)c2ccc(=O)n(CCN3CCOCC3)n2)cc1`: the inhibition is, setting by setting: (stronger effect = higher value) 2.3% (inactive); under setting [1], 1.4%.
Regarding `Cc1ccc(NC(=O)c2cc3c(Cl)ccc4c3n2CCO4)cc1`, the inhibition was 49.3% (active) (stronger effect = higher value) and 30.6% under setting [1].
Consider `Cc1ccc(NC(=O)C2=NN(CC(=O)Nc3ccc4c(c3)OCCO4)C(=O)CC2)cc1`, for which the inhibition entry was “inactive”.
On the same count and under the same terms, the value for `CCOc1ccc(NC(=O)CN2C(c3ccc(C)cc3)=CC(c3ccccc3)n3nnnc32)cc1` (stereo unspecified) was “inactive”.
As to `CCN(CC)CCN1C(=O)C(O)=C(C(=O)c2cccs2)C1c1ccc(C)o1` (stereo unspecified), the inhibition (stronger effect = higher value) was 15% (inactive).
Regarding `O=c1ccc(-c2nnco2)cn1Cc1ccc(F)c2cccnc12`, the inhibition entry was “inactive”.
Take `Cc1ccc(NC(=O)c2oc3ccccc3c2NC(=O)c2ccccc2)cc1`: for the setting “stronger effect = higher value”, the inhibition was 1.2% (inactive).
Regarding `CC1CCN(C(=O)c2oc3ccccc3c2NC(=O)c2ccc([N+](=O)[O-])o2)CC1`, the inhibition (stronger effect = higher value) is 95.2% (active) and the inhibition under setting [1] came to 87.8%.
As for `CC1CCN(C(=O)c2n[nH]c(=O)c3ccccc23)CC1`, the result was inactive. Also, the inhibition under setting [1] is 4%.
Consider `Cn1cc(S(=O)(=O)N2CCN(C(=O)Cc3c[nH]c4ccccc34)CC2)cc1C(N)=O`, for which the inhibition entry was “inactive”.
`Cc1cc(NCc2ccccc2CN2CCCC2)nc(-c2ccncc2)n1`: the inhibition result is “inactive”.
In the case of `Cc1nn(-c2ccc(F)cc2)c2sc(C(=O)N3CCCCC3C(N)=O)cc12` (stereo unspecified), the inhibition result is “inactive”.
As to `COc1ccccc1N1CCN(C(=O)c2ccc3[nH]c(C)c(C)c3c2)CC1`, under “stronger effect = higher value”, the inhibition is 36.6% (inactive).
For `Cc1nn(-c2ccccc2)c2sc(C(=O)N3CCCCC3)cc12`, the inhibition runs as follows: (stronger effect = higher value) 39.6% (active); under setting [1], 21.1%.
Regarding `Cc1nn(Cc2ccccc2)c2sc(C(=O)N3CCN(C(=O)N4CCCCC4)CC3)cc12`, under “stronger effect = higher value”, the inhibition is 14% (inactive).
In the case of `COc1ccccc1N1CCN(C(=O)c2cc3c(C)nn(-c4ccc(C)cc4)c3s2)CC1`, the inhibition (stronger effect = higher value) was 65.7% (active) and the inhibition under setting [1] was determined as 48%.
`COc1ccccc1N1CCN(C(=O)c2cc(C3CC3)[nH]n2)CC1`: the outcome was inactive. Besides, the inhibition under setting [1] is 9.6%.
In the same order, the values of `Cc1ccc(-c2ncc(C(=O)NC3CCCCCC3)c(C)n2)cc1` are “inactive” and 6.7%.
Turning to `COc1cccc(CNC(=O)Cn2ccc3sccc3c2=O)c1`, the inhibition is 6.6% (inactive) (stronger effect = higher value) and 0.5% under setting [1].
For `COc1cccc(N2CCN(C(=O)C3CCN(c4nc(NC(C)=O)ns4)CC3)CC2)c1`, the inhibition is 16.2% (inactive) (stronger effect = higher value) and 7.9% under setting [1].
As for `CCCc1cc(N2CCOCC2)n2nc(C)c(-c3ccccc3)c2n1`, where the note is “stronger effect = higher value”, the inhibition is 20.2% (inactive).
Turning to `Cc1cc(NC(=O)CN2c3ccccc3NC3=C(C(=O)CC(C)(C)C3)C2c2ccccc2)no1` (stereo unspecified), the inhibition entry was “inactive”.
The same measure, in the same setting: with `Cn1cnc2onc(C(=O)NC3CCCCC3)c2c1=O` the entry was “inactive”.
In the case of `O=S(=O)(c1cccc(F)c1)N1CC(OCc2cccc(F)c2)C1`, the inhibition runs as follows: (stronger effect = higher value) 10% (inactive); under setting [1], 1.5%.
`Nc1c(-c2nc(-c3ccccc3)cs2)c2ccccn2c1C(=O)c1ccc2c(c1)OCO2`: the inhibition runs as follows: (stronger effect = higher value) 83.1% (active); under setting [1], 63.2%.
Turning to `Cc1nc2sccn2c1-c1nc(-c2ccccc2)c(C(=O)c2ccc3c(c2)NC(=O)CO3)s1`, the inhibition runs as follows: (stronger effect = higher value) 7% (inactive); under setting [1], 1.6%.
For `COc1ccc(C(=O)c2c(N)c(-c3nc(-c4cc(OC)ccc4OC)cs3)c3ccccn23)cc1`, the outcome was inactive. Also, the inhibition under setting [1] worked out at 3.8%.
`COc1cccc(C(=O)N2CCN(CC3CCCO3)CC2)c1` (stereo unspecified): the inhibition entry was “inactive”.
For `CCOc1ccc(NC(=O)N2Cc3cccn3-c3ccccc32)cc1`, the inhibition result was “inactive”.
For the compound `CN1CCCN(c2ncnc3cc(Cl)ccc23)CC1`, the inhibition entry is “inactive”.
Turning to `N=C1C(c2nc(-c3ccc(Cl)cc3)cs2)=C(O)CN1CCc1ccccc1`, the inhibition entry is “inactive”.
As for `COc1ccc(-c2csc(C3=C(O)CN(CC(C)(C)CN(C)C)C3=N)n2)cc1OC`, the inhibition reads like this: (stronger effect = higher value) 76.8% (active); under setting [1], 23.9%.
In the same order, the values of `COc1ccc(-c2csc(-n3nccc3C(F)(F)F)n2)cc1OC` are 27.9% (inactive) and 8%.
Turning to `Cc1ccc(COCc2nn(C)c3c2CN(C(=O)Nc2ccccc2)CC3)cc1`, the call was inactive. Under setting [1], the inhibition worked out at 4.7%.
On to `CCn1cc(C(=O)NCc2ccccc2)c(=O)c2ccc(C)nc21`, for which the inhibition was 6.1% (inactive) (stronger effect = higher value) and 8.9% under setting [1].
In the case of `Cc1ncncc1C(=O)N1CCN(CC(O)C(C)(C)C)CC1` (stereo unspecified), the inhibition result is “inactive”.
Take `COc1ccc(Nc2cc(C)nc(N3CCN(C(=O)Nc4cccc(OC)c4)CC3)n2)cc1`: the inhibition runs as follows: (stronger effect = higher value) 86.6% (active); under setting [1], 49.4%.
In the same order, the values of `COc1ccc(Nc2cc(C)nc(N3CCN(C(=O)c4ccccc4)CC3)n2)cc1` are 29.3% (inactive) and 5.55%.
The like results for `COc1ccc(NC(=O)N2CCN(c3cc(C)nc(N4CCOCC4)n3)CC2)cc1` were, in that order, 44.4% (inactive) and 12.7%.
Take `CN(C)C(=O)CN1CCCN(Cc2ncc(C(C)(C)C)o2)CC1`: the inhibition was 1.9% (inactive) (stronger effect = higher value) and 6.5% under setting [1].
As to `CCN(Cc1ccccc1)C(=O)c1cc(-c2ccccc2)n[nH]1`, the inhibition was 36.1% (inactive) (stronger effect = higher value) and 19.1% under setting [1].
For `Cc1noc(C)c1S(=O)(=O)N1CCC(C(=O)NCC(c2ccccc2)N(C)C)CC1` (stereo unspecified), the call was inactive. Under setting [1], this compound gave an inhibition of 10.5%.
For `Cc1nn(C)c2sc(C(=O)N3CCN(S(=O)(=O)c4ccc(Br)cc4)CC3)cc12`, the inhibition (stronger effect = higher value) is 10.6% (inactive).
`COc1ccc2c(c1)CCc1c-2noc1-c1ccc(NC(=O)c2cc(C)nn2C)cc1`: the inhibition entry was “inactive”.
For `CCOc1ccc(C(=O)Nc2ccc(-c3nnc4n3CCCCCC4)cc2)cc1`, the inhibition result was “inactive”.
Take `COc1ccc(NC(=O)c2ccc(-c3cc(NC4CCCCC4)ncn3)cc2)cc1`: the inhibition was 51% (active) (stronger effect = higher value) and 17.1% under setting [1].
